Results published in PubChem BioAssay (NCI).
Compounds without any hit were thinned out: in the full panel of roughly 83,000, 20% have a hit.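 Activity criterion: percent growth below 10, measured after cells in 96-well plates were exposed to a single compound concentration for 48 hours.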 Values without a mark were called inactive. Active and inactive are the calls of the source.

What was measured:
Experiment in all cases: NCI-60 one-dose screen, 48 h (100 = growth as untreated, 0 = no growth, -100 = all killed)
Conditions in all cases: 10 µM unless noted
SK-MEL-2 melanoma = system: SK-MEL-2 melanoma
EKVX NSCLC = system: EKVX NSCLC
UO-31 renal = system: UO-31 renal
TK-10 renal = system: TK-10 renal
ACHN renal = system: ACHN renal
CAKI-1 renal = system: CAKI-1 renal
A498 renal = system: A498 renal
CCRF-CEM leukemia = system: CCRF-CEM leukemia
MOLT-4 leukemia = system: MOLT-4 leukemia
SN12C renal = system: SN12C renal

| Compound | growth (SK-MEL-2 melanoma) | growth (EKVX NSCLC) | growth (UO-31 renal) | growth (TK-10 renal) | growth (ACHN renal) | growth (CAKI-1 renal) | growth (A498 renal) | growth (CCRF-CEM leukemia) | growth (MOLT-4 leukemia) | growth (SN12C renal) |
| --- | --- | --- | --- | --- | --- | --- | --- | --- | --- | --- |
| O=C1OCC2=C1C(c1ccccc1)c1cc3c(cc1N2CCO)OCO3 (centres undefined) | 14.6% | 35.4% | 43.9% | 63.4% | 36.5% | 35.8% | 6.06% (active) | – | – | – |
| O=S(=O)(Cc1ccc(Cl)cc1Cl)c1ccc(Cl)cc1 | 31.1% | 63.4% | 46.2% | 32.6% | 55.7% | 38.1% | 42.5% | 10.8% | 33.3% | – |
| CC[C@]1(O)C[C@H]2CN(CCc3c([nH]c4ccccc34)C(C(=O)OC)(c3cc4c(cc3OC)N(C)[C@H]3[C@@](O)(C(=O)OC)[C@H](OC(C)=O)[C@]5(CC)[C@@H]6C[C@@H]6CN6CC[C@]43[C@@H]65)C2)C1 (some centres undefined) | 45.5% | 35.2% | 9.66% (active) | 52.7% | 5.92% (active) | -13.2% (active) | 16.6% | 4.35% (active) | 3.74% (active) | – |
| COc1cc(-c2nc(-c3ccc(-c4nc5ccc(F)cc5[nH]4)cc3)no2)cc(OC)c1OC | 55.6% | 46.9% | 19.8% | 93% | 36.7% | 47.3% | 71.2% | 8.61% (active) | 21.1% | – |
| CC(=O)Nc1ccc(/C=N/N2CCCCCC2)cc1 | 118% | 98.8% | 93.9% | 114% | 79.1% | – | 108% | 106% | 102% | 83.3% |
| O=C(CCCN1CCC(O)(c2ccc(Br)cc2)CC1)c1ccc(F)cc1 | 100% | 91% | 45.6% | 96.6% | 72.5% | – | 82.2% | 63.8% | 60.3% | 72.8% |
| CNC(=O)c1c(NC(=O)c2ccc(C(C)C)cc2)sc2c1CCC(=O)C2 | -6.19% (active) | -4.35% (active) | -99.6% (active) | 28.7% | -90.2% (active) | -9.28% (active) | -19.7% (active) | 1.96% (active) | – | – |
| Cc1ccccc1NC(=O)c1sc2nc3c(cc2c1N)C(=O)CCC3 | 58.6% | 87.5% | 77.5% | 81.2% | 49.3% | 55.4% | 31.3% | 30.3% | 67.5% | – |
| COc1cnc2c(c1)C(=O)c1c-2n(CCCNC(C)C)c(=O)c2cc(Cl)ccc12 | 70.2% | -32.7% (active) | -81.7% (active) | -89.1% (active) | -100% (active) | 28.8% | -2.79% (active) | -41.1% (active) | -47% (active) | – |
| O=C(/C=C/c1ccco1)c1ccccc1O | 108% | 104% | 87.5% | 122% | 102% | 99.3% | 106% | 76.5% | 118% | – |
| Oc1ccc(-c2nnc3c4[nH]ccc4ncn23)cc1 | 113% | 93.6% | 76.3% | 92.3% | 87.9% | 84.7% | 74.4% | 108% | 93.3% | – |
| CC(C)CC1NC(=O)C(CC(C)C)N(CO)C1=O (centres undefined) | 93.9% | 115% | 84.5% | 97.9% | 108% | 99.8% | 95.9% | 84.7% | 92.7% | – |
| O=C1C(Cl)=C(Nc2cccc3ccccc23)C(=O)c2ccccc21 | 79.1% | 74.4% | 58.5% | 95.4% | 68.2% | 25.4% | 77.5% | 65.4% | 64.9% | – |
| CC1(C)OC2OC3C(CN)OC(c4ccccc4)OC3C2O1 (centres undefined) | 103% | 103% | 103% | 104% | 103% | – | 96.8% | 104% | 5.53% (active) | 103% |
| COc1ccc(-c2cc(C(=O)Nc3ccc(Br)cc3)nc3[nH]c(=O)sc23)cc1 | -5.01% (active) | 37.2% | 28.6% | 19.9% | 54.8% | – | -2.87% (active) | 29.8% | 27.8% | 20.4% |
| Cc1cccc(/C=N/n2c(-c3ccc(Cl)cc3)nc3c(Br)cc(Br)cc3c2=O)c1 | 72.5% | 52.3% | 41.8% | 26.8% | 13.5% | 31.2% | 99.6% | 75.6% | 55.4% | – |
| CCOC(=O)c1cc(C(=O)OCC)c(C)nc1C | 124% | 102% | 96.5% | 113% | 112% | – | 110% | – | 90.8% | 105% |
| CCOC(=O)c1ccc(NC(=O)CSC(N)=O)cc1 | 98.6% | 128% | 56.6% | 113% | 102% | 108% | 111% | 103% | 84.6% | – |
| COc1ccc(-c2nn(C(=O)NCCN(C)C)cc2-c2ccncc2)cc1Cl | 32.7% | 43.4% | 52.6% | 17.1% | 47.8% | 51.1% | 34.2% | 47.9% | 34.3% | – |
| C=C(COC(C)=O)[C@H]1CC/C(C)=C/CC/C(C)=C/CC[C@@]2(C)O[C@H]2C1 | 101% | 106% | 99.9% | 108% | 99.8% | – | 119% | 328% | 110% | 106% |
| C#C[C@]1(O)CC[C@H]2[C@@H]3CC=C4c5sc(-c6cccc(Br)c6)nc5CC[C@]4(C)[C@H]3CC[C@@]21C | 98.2% | 80.1% | 62.6% | 97.7% | 83.3% | 35% | 71.7% | 61.4% | 58% | – |
| COc1ccc(NC(=O)Cn2c(=O)sc3c(-c4ccc(Cl)cc4)cc(-c4ccc(Cl)cc4)nc32)cc1 | 107% | 95.4% | 81.4% | 97.3% | 102% | 95.3% | 129% | 112% | 95% | – |
| O=C(N/N=C/c1ccc([N+](=O)[O-])cc1)c1ccccc1Nc1ccnc(C(F)(F)F)c1 | 58.5% | 67.5% | 67.8% | 83.4% | 82.6% | 76.4% | -26.1% (active) | 77.9% | 86.3% | – |
| NS(=O)(=O)c1ccc(CCn2c(SCC(=O)N/N=C/c3cc4ccccc4[nH]3)nc3ccccc3c2=O)cc1 | 25.7% | 85.3% | 67% | 102% | 93.9% | 82.5% | 102% | 35% | 23.1% | – |
| COc1cc(CN2CCC(N3CCCC3=O)c3ccccc32)cc(OC)c1OC (centres undefined) | 89.8% | 66.1% | 56% | 86.3% | 91.3% | – | 63.6% | – | 72.4% | 79.7% |
| ClCc1c(Cl)c(Cl)c(Cl)c(CCl)c1Cl | 87.7% | 101% | -21.7% (active) | -73.9% (active) | 8.92% (active) | -76.4% (active) | 89% | 3.24% (active) | 13.3% | – |
| OC(CCCCCCCCC(O)CN1CCc2ccccc2C1)CN1CCc2ccccc2C1 (centres undefined) | 111% | 89.5% | 86.1% | 103% | 110% | – | 107% | – | 110% | 105% |
| COc1cc(C2CC(c3ccccc3)=NN2C=O)ccc1Oc1ccnc2cc(Cl)ccc12 (centres undefined) | 82.4% | 33.5% | 47.2% | 91.1% | 68.9% | – | 76.4% | 45.7% | 12.8% | 65.4% |
| c1ccc(-c2ccc(-c3ccccc3)[nH]2)cc1 | 98.7% | 75.6% | 87% | 138% | 100% | 83.6% | 63.7% | 90.9% | 80.3% | – |
| CCn1c(=O)c(C(=O)NCCCO)c(O)c2ccccc21 | 112% | 65.6% | 86.9% | 180% | 102% | 116% | 109% | 103% | 100% | – |
